Myeloid diff MLP: promotes myeloid progenitor differentiation. 1% of 360,000 active. calls only at 10 µM. ER-HoxA9 myeloid progenitors, lysozyme-GFP differentiation, flow cytometry;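 active = normalized GFP-positive differentiation at or above the plate's own cutoff, the solvent-only control mean plus 3 SD; inconclusive = no clear call, values can overlap the other calls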;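 note: cells exposed to compound for four days before flow analysis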
TLR4-MyD88 BLA: blocks binding of human TLR4 to MyD88. HeLa CL3-4 TLR4/MyD88 BLA complementation, FRET ratio. 0.18% of 200,000 active. inhibition, % at 8.4 µM. O00206+Q99836; in the data active = inhibition above about 25%;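 note: 0% = vehicle and 100% = reference inhibitor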
TLR9-MyD88 inh: TLR9-MyD88 interaction inhibition; Q9NR96+Q99836; CHO BLA complementation TLR9-MyD88, CCF4 FRET ratio; inhibition, % at 4.98 µM; 0.21% of 340,000 active;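 active = inhibition above the mean over all tested compounds plus 3 SD, cut at about 21% in these data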;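 note: 0% = DMSO only wells and 100% = clavulanate BLA inhibitor control wells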
NOD2-RIPK2 inh: NOD2-RIPK2 protein interaction inhibition; O43353; CHO BLA complementation NOD2-RIPK2, CCF4 ratio; inhibition, % at 4.98 µM; 0.38% of 360,000 active; AID 624267; in the data active = inhibition above about 21%;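 note: 0% = vehicle only and 100% = reference blocker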
NOD2 RIPK2 conf: NOD2-RIPK2 interaction inhibition confirmed; shares compounds with NOD2-RIPK2 inh; CHO cells, NOD2-RIPK2 BLA complementation, CCF4 FRET; inhibition, % at 4.98 µM; 70% of 1,200 active; AID 624370;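 active = mean inhibition across replicates above a set limit taken from the earlier primary screen, cut at about 21% in these data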;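 note: 0% = DMSO-only wells and the high end = clavulanate BLA-blocked wells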
BLA counter: NOD2-RIPK2 counterscreen BLA reporter activity. shares compounds with NOD2-RIPK2 inh. CHO BLA reporter, CCF4 FRET ratio. inhibition, % at 4.98 µM. 57% of 1,200 active. AID 624371;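 active = mean inhibition above the low-control mean inhibition plus three low-control SD, cut at about 11% in these data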;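 note: 0% = DMSO only wells and 100% = clavulanate high control wells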
Numbers without * were called inactive; i = inactive; ? = inconclusive; / = no result given; + = active, no number; ! = repeats disagree. Sampled rows, rich in hits. Any-hit rate of the full collection: about 1.5%.

SMILES	Myeloid diff MLP	TLR4-MyD88 BLA	TLR9-MyD88 inh	NOD2-RIPK2 inh	NOD2 RIPK2 conf	BLA counter
COC(=O)Cc1ccc(OC2(C)CCN(Cc3ccccc3OC(F)F)C2)cc1 (stereo not given)	i	/	/	-11	/	/
O=C1OCCN1CC(=O)N1CCc2c([nH]c3ccccc23)C1c1ccccn1 (stereo not given)	i	-8	-13	22*	-12	-4
O=C(CCc1ccccc1)Nc1ccccc1	i	-4	-11	35*	-2	-1
O=C(NCc1ccccc1)C(c1ccccc1)n1c(=O)c(-c2cc3ccccc3[nH]2)nc2ccccc21 (stereo not given)	i	/	/	48*	44*	65*
CN(C)CCC(=O)C(Cc1ccccc1)c1ccccc1 (stereo not given)	i	/	3	35*	28*	2
COC(=O)C[C@H]1C=C[C@H](NC(=O)Nc2ccccc2F)[C@@H](CO)O1	i	/	/	-8	/	/
COC(=O)[C@]12CCCCC=C1N(Cc1ccccc1)C(=O)[C@H](CC(=O)N1CCC(c3ccccc3)CC1)C2	i	/	/	-13	/	/
C/C(=N\NC(=S)NC1CCCCC1)c1cccc(Br)c1	i	2	-4	32*	-2	-3
O=C(c1ccccc1)N1CCN(S(=O)(=O)c2ccccc2)CC1	i	/	-9	31*	-7	-3
Cc1cccc(C)c1N1CCN(C(c2cc3ccccc3o2)c2nnnn2C(C)(C)C)CC1 (stereo not given)	?	/	/	21*	-4	-5
C=CCOc1cccc(C(=O)/C=C2/C(=O)Nc3ccccc32)c1	i	/	9	41*	39*	4
CCOc1ccc(N=c2scc(-c3ccccc3)n2CCO)cc1	i	1	1	4	/	/
Cc1cccc2c(N=O)c(O)n(CCc3ccccc3)c12	i	/	16	26*	25*	14*
CCOC(=O)C1=NN(c2ccccc2)C2C(=O)N(c3ccccc3OC)C(=O)C12 (stereo not given)	i	/	8	8	/	/
O=C(C=C=Nc1ccccc1)C(=O)N=C=Cc1ccccc1	?	/	5	28*	18	0
COC(=O)C1=CN(c2ccc(F)cc2)C(N)=C(C#N)C1c1ccc(-c2ccccc2)cc1 (stereo not given)	i	/	/	-5	/	/
O=Nc1c(O)n(Cc2ccc(Cl)cc2)c2ccccc12	i	3	20	22*	22*	17*
CC(C)NC(=O)C1(C)CN(S(C)(=O)=O)CC(=O)N1Cc1ccco1 (stereo not given)	i	/	/	2	/	/
COC(=O)[C@@]12C[C@@H](CC(=O)NCC3CCCCC3)C(=O)N(Cc3cccc4ccccc34)C1=CCC(C)(C)C2	i	/	/	1	/	/
O=C(Nc1nc2n(n1)C(c1ccccc1)C=C(c1ccccc1)N2)c1ccco1 (stereo not given)	i	6	-5	-1	/	/
O=c1c(O)c(-c2ccccc2)oc2cc(O)ccc12	i	/	/	25*	32*	29*
CCO[C@H]1OC(C(=O)N2CCN(Cc3ccc4c(c3)OCO4)CC2)=C[C@@H](c2csc3ccccc23)[C@@H]1CCCO	i	-6	-13	23*	12	-1
O=Cc1cn(-c2ccccc2)nc1-c1ccccc1	i	/	0	2	/	/
O=C1NC[C@H](Cc2ccccc2)N(C[C@@H]2CCCN2C[C@H](Cc2ccc(O)cc2)N2C[C@H](Cc3ccccc3)N(CC3CCCCCC3)C(=O)C2=O)C1=O	i	/	/	-2	/	/
CN1C(=O)[C@H]2[C@@H](c3ccc(F)cc3)N3C(=O)c4ccccc4NC(=O)[C@@]3(C)[C@H]2C1=O	i	/	5	22*	-2	0
SMILES	Myeloid diff MLP	TLR4-MyD88 BLA	TLR9-MyD88 inh	NOD2-RIPK2 inh	NOD2 RIPK2 conf	BLA counter
O=C1C(F)=CC(COC(c2ccccc2)(c2ccccc2)c2ccccc2)OC1n1cc(F)c(=O)[nH]c1=O (stereo not given)	/	/	-3	30*	58*	24*
O=C(CN1C(=O)/C(=C/c2ccc(F)cc2)SC1=S)NC1CCS(=O)(=O)C1 (stereo not given)	i	/	0	-14	/	/
CN(CC(=O)Nc1ccccc1Cl)C(=O)COC(=O)c1nc(Cl)c(Cl)c(Cl)c1Cl	i	/	15	24*	28*	9
CCCCC1(CO)C(=O)N(c2ccccc2)N(c2ccccc2)C1=O	i	/	5	-4	/	/
CC1CCC(=C(C#N)c2nc(-c3cc4ccccc4oc3=O)cs2)CC1 (stereo not given)	i	8	3	-12	/	/
Cc1ccccc1NC(=O)C1C2CC/C=C\CCC21 (stereo not given)	i	-15	-5	27*	0	-2
Cc1cc(S(=O)(=O)c2ccc(Cl)cc2)nc(S(=O)(=O)c2ccc(Cl)cc2)c1C#N	i	/	16	50*	68*	18*
O=C(NCc1ccccc1)C(c1cc2ccccc2o1)n1c(=O)c(-c2cc3ccccc3[nH]2)nc2ccccc21 (stereo not given)	i	/	/	51*	46*	67*
COC(=O)C[C@@H]1CC[C@H](NC(=O)Nc2ccc(OC)cc2)[C@@H](CO)O1	i	/	/	-8	/	/
Cc1ccc(CC(NC(=O)c2ccccc2)C(=O)NC(CC(C)C)C(=O)O)cc1 (stereo not given)	i	11	11	59*	-2	1
CCc1nc(N)nc(N)c1-c1ccc(NCCN)c([N+](=O)[O-])c1	?	/	-3	-4	/	/
C[C@H](CO)N1C[C@H](C)[C@H](CN(C)C(=O)OCc2ccccc2)OCc2cnnn2CCCC1=O	i	/	2	2	/	/
CC(C)c1ccc(NC(=O)C2(C)Cc3c(-c4cccc(C(F)(F)F)c4)ccnc3O2)cc1 (stereo not given)	i	/	/	3	/	/
CC1=NNC(=O)/C1=C\c1cn(-c2ccccc2)nc1-c1ccccc1	?	7	3	54*	60*	5
O=C(C(Br)=Cc1ccccc1)c1ccccc1	?	/	3	33*	65*	22*
C/C(=N\NC(=O)C1CCCN(S(=O)(=O)c2ccccc2)C1)c1ccncc1 (stereo not given)	i	-7	-8	-7	/	/
CCN(CC)c1ccc(C=C(c2nnnn2-c2ccccc2)c2nnnn2-c2ccccc2)cc1	i	2	3	27*	30*	30*
Cn1c(=O)c2nc(NCc3ccccc3)cnc2n(C)c1=O	i	24	2	17	/	/
CCN(CC)S(=O)(=O)c1cc(C(=O)O)ccc1Cl	i	5	-2	-6	/	/
O=C1c2ccccc2C(c2nnnn2Cc2ccccc2)N1C1CC1 (stereo not given)	i	/	/	2	/	/
C[C@H](CO)N1C[C@H](C)[C@H](CN(C)Cc2ccncc2)Oc2ncc(C#CC3CC3)cc2C1=O	i	/	-11	-5	/	/
Cc1cccc(NC(=O)c2ncn3c2C(=O)N[C@@H](C)C3)c1	i	/	1	-1	/	/
CSc1ccc(Cl)c(C(=O)OCC(=O)NCC(C)C)c1	i	-11	10	-9	/	/
C[C@H]1CN([C@@H](C)CO)C(=O)CCCn2cc(nn2)CO[C@@H]1CN(C)C(=O)Nc1cccc(F)c1	i	/	2	-2	/	/
COc1ccc(C2CC(c3c(O)cc(C)oc3=O)=NCCS2)c(OC)c1 (stereo not given)	/	10	16	23*	15	4
O=C1Nc2ccccc2C1(O)Cc1ccccn1 (stereo not given)	i	/	4	24*	0	-3
CCCCNC(=O)C[C@@H]1C[C@@]2(C(=O)OCC)CCC=C2N(CCC2=CCCCC2)C1=O	i	/	/	-2	/	/
